Many of the other results were omitted from the sample, so hits are more common in it than they were.
KDM5B inhibitor = Primary screen for KDM5B Histone Demethylases FDH-coupled qHTS | Lysine-specific demethylase 5B (Homo sapiens), Q9UGL1 | KDM5B demethylase, FDH-coupled NADH fluorescence (FDH is formaldehyde dehydrogenase) | Potency, µM (titrated, usually from 57.7 µM), most hits filed as inhibitors | actives 2.6% (n = 220,000) | AID 1347165, 2019; active = well fitted inhibition curve with a large enough effect; also: nearly all actives have a fitted effect of over 70% in size
Target sequence (Q9UGL1 whole entry, looked up): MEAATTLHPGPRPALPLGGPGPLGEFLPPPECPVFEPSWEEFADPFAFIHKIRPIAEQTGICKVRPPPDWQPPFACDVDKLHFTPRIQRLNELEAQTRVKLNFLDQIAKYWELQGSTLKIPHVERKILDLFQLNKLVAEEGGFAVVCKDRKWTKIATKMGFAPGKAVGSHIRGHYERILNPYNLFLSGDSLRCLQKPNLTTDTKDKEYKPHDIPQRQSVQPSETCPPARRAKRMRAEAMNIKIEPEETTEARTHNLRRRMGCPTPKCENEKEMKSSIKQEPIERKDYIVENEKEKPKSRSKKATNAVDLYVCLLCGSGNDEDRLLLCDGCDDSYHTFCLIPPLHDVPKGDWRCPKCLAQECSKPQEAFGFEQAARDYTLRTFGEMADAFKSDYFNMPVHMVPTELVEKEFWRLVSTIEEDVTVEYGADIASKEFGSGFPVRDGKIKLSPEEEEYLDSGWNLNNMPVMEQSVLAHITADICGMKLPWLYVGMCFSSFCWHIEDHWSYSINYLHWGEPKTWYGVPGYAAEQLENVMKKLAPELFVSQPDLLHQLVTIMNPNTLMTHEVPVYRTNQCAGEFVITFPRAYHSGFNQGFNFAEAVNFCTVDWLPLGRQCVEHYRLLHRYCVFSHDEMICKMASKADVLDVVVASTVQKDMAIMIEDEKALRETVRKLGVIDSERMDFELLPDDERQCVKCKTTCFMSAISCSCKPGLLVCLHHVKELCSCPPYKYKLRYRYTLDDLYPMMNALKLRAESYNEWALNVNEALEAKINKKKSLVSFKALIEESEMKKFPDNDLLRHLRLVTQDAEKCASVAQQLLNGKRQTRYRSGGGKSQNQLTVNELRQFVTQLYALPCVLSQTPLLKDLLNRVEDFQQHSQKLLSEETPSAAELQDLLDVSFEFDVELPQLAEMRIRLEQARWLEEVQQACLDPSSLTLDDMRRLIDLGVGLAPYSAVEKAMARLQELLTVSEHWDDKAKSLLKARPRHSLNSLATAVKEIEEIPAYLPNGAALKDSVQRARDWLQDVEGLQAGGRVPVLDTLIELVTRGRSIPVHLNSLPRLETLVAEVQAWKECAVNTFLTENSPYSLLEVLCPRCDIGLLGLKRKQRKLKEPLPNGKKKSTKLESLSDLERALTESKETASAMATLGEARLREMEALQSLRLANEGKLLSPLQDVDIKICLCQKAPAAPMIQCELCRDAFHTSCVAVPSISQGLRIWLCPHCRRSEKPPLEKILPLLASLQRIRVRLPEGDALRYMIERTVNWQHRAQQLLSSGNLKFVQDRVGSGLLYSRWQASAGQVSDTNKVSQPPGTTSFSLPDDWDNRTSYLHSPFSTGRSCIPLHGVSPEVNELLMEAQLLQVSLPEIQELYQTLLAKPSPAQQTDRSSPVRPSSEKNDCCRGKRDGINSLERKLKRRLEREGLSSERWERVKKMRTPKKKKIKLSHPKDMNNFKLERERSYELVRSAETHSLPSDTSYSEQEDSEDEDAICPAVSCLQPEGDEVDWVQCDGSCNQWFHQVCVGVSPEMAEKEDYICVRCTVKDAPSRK
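qHTS format, multiple compound concentrations. Buffer 50 mM HEPES pH 7.5/0.01% Tween-20; 200 nM KDM5BΔAP final; 10 min compound preincubation; substrate-mix levels 12.5 µM peptide, 25 µM α-KG, 0.25 mM NAD⁺; 30 min RT; ΔRFU.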
Large screens that a line does not name were inactive.

O=C(Nc1ccc(Cl)cc1)N(Cc1cccc(O)c1)C1CCC(O)CC1 (stereo unspecified)	none
CCN(CC)S(=O)(=O)c1ccc(C(C)NC(=O)c2nn(C)c(=O)c3ccccc23)cc1 (stereo unspecified)	none
O=C(OCc1cccc(Cl)c1)c1ccc(O)cc1	none
CCC(NC(=O)Nc1ccc(Br)cc1)c1ccc(C(C)C)cc1 (stereo unspecified)	none
COc1ccc(-c2noc(-c3ccc(N4C[C@H]5CC[C@H]4C5)nc3)n2)cc1	KDM5B inhibitor 32µM
CCOc1ccccc1Oc1c(C)oc2cc(OC(C)=O)ccc2c1=O	none
O=C(CCc1ncc(-c2ccc(Cl)cc2)o1)NCc1cccc(Cl)c1	none
O=C(O)C(c1c[nH]c2ccc(Br)cc12)N1CCN(c2ncc(Br)cn2)CC1 (stereo unspecified)	none
Cc1ccccc1CN(C)C(C)C(=O)NCc1cccs1 (stereo unspecified)	none
O=C(NCc1ccc(F)cc1)c1noc(-c2ccc(F)cc2)n1	none
O=C(O)c1ccc(Nc2ccccc2)c([N+](=O)[O-])c1	none
O=C(CN1CCN(c2ccc([N+](=O)[O-])c3cnccc23)CC1)Nc1ccc(OC(F)(F)F)cc1	none
CCC1CCCCN1C(=O)Cn1c(-c2ccccc2)nc(C)cc1=O (stereo unspecified)	none
CN=C(NC)NCc1ccc(Br)s1	none
Cc1ccc(N2CCN(C(=O)CCc3ccnc(N4CCOCC4)c3)CC2)cc1	none
CCc1ccccc1NC(=O)c1cnc2ccccc2n1	none
Cc1ccc(-c2cc(C(=O)NCc3ccccc3Cl)c3ccccc3n2)cc1C	none
O=C1CN(C(=O)CCc2ncc(-c3ccccc3)o2)CCN1	none
O=C(c1cc(C2CC2)nc2c1c(C1CCCN1)nn2-c1ccccc1)N1CCC(F)CC1 (stereo unspecified)	none
Cc1nn(Cc2ccccc2)c(C)c1[C@@H]1C=C[C@@H](NC(=O)c2ccc(F)c(Cl)c2)C1	KDM5B inhibitor 28µM
Cn1ncc2c(C(=O)NCCc3ccc(Cl)cc3)cc(-c3ccc(Cl)cc3Cl)nc21	KDM5B inhibitor 71µM
CCN(Cc1ccccc1)C(=O)Cn1c(=O)c2c(ncn2C)n(C)c1=O	none
CCNC(=O)CC1COc2ccc(C(=O)NCCOC)cc2N1C (stereo unspecified)	KDM5B inhibitor 32µM
CCSc1nc2c(c(=O)[nH]c(=O)n2C)n1CCC(C)C	none
Cc1nc2ccc(C(=O)N3C[C@@H]4CCN(C)C[C@]4(C(=O)O)C3)cc2s1	none
Cc1cc2ccccc2n1CC(=O)N1CCC(C(=O)O)CC1	none
O=C(c1cccnc1)N1CCN(C(=O)c2nnn3c2COC(c2ccc(Cl)cc2)C3)CC1 (stereo unspecified)	none
Cn1ccnc1CN1CCNc2cc(Nc3ccccc3)ncc2C1	none
CCc1ccc2oc(C(=O)NCc3ccncc3)cc(=O)c2c1	none
CN(C)C[C@@H]1CN(Cc2ccncc2)C[C@H]1N	KDM5B inhibitor 17.8µM
CC(=O)NCCNC[C@@H]1C=C(C)[C@H](Cc2nnc(-c3ccccc3)o2)C[C@H]1C(C)C	none
O=c1c2cc(Br)ccc2ncn1Cc1ncc(-c2ccccc2)o1	none
C#CCN1CCN(C(=O)c2cc(-c3ccccc3)nc3ccc(C)cc23)CC1	none
CN1CCOc2c(C(=O)NCc3cccnc3)cc(-c3ccccc3)cc21	KDM5B inhibitor 28µM
O=C(NCc1ccc(F)cc1)c1cc(Br)cn2ccnc12	KDM5B inhibitor 32µM
COc1ccccc1-c1cnc2n[nH]c(-c3ccccc3C)c2n1	KDM5B inhibitor 7.1µM
COc1ccc(C(=O)N[C@@H]2CCC[C@@H]2C(=O)NCc2ccc(C)o2)cc1	none
O=C(NCc1cccs1)c1cc(-c2cccnc2)nc2ccc(Cl)cc12	none
O=C(COc1ccccc1)Nc1cccc(-c2nc3cc(Cl)ccc3o2)c1	none
C=CCN1C(=O)c2ccccc2N2C(=O)CCC12C(=O)OCc1cc(=O)oc2cc(C)c(C)cc12 (stereo unspecified)	none
CC(C)NC(=O)Cn1ccn2nc3c(c2c1=O)CCCC3	none
O=C(NCCN1CCCCC1)c1ccc(-c2ccc(N3CCCCC3)nc2)cc1	KDM5B inhibitor 28µM
C/C(=N/Nc1ccc(S(N)(=O)=O)cc1[N+](=O)[O-])c1ccc(C)o1	none
Cc1ccc(-c2cc(C(=O)Nc3ccc(C#N)cc3)c3ccccc3n2)o1	none
CCCCc1nc(C)cc(NCCn2ccc3[nH]c(=O)c(C#N)cc3c2=O)n1	none
COc1ccc(C)cc1N1CC(C(=O)Nc2ccc(S(=O)(=O)Nc3ncccn3)cc2)CC1=O (stereo unspecified)	none
COc1ccc(-c2nc(Cn3nnc(C(=O)NCc4ccc(Cl)cc4)c3N)c(C)o2)c(OC)c1	none
FC(F)(F)c1cccc(Nc2ncc(-c3cccnc3)c3c2OCC3)c1	KDM5B inhibitor 28.2µM
O=C1c2cnc(-c3cc(F)cc(F)c3)nc2OCCN1Cc1ccc(F)cc1F	none
COc1ccc(C(CC(=O)N2CCCC2)c2ccccc2)cc1 (stereo unspecified)	none
O=C(CCc1ccccc1)N1CCC(Oc2ncccc2C(=O)N2CCCCC2)C1 (stereo unspecified)	none
CCCn1c(CNC(=O)c2cc(OC)c(OC)c(OC)c2)nc2ccccc21	none
CCCNC(=O)c1cc2c(=O)[nH]c(-c3ccccc3)cn2n1	KDM5B inhibitor 25µM
CCOc1ccc(C2CCCN2Cc2cc(=O)oc3cc(C)ccc23)cc1 (stereo unspecified)	none
Cc1ccc(CNC(=O)c2c(-c3ccc(F)cc3F)noc2C)o1	none
N#Cc1cnc(N2CC3CCC(C2)N3CC(F)(F)F)s1	none
O=C(Nc1ccc(Cl)cc1Cl)c1ccc2ccccc2n1	none
CC(OC(=O)c1cccs1)C(=O)c1ccccc1 (stereo unspecified)	none
Cc1ccc2c(C(=O)N(C)C)cnn2c1	KDM5B inhibitor 32µM
O=C(NCCCN1CCCC1)c1cc2cc(F)ccc2[nH]1	none
C#CCNC(=O)c1nc(C(C)(C)C)c2cnccn12	KDM5B inhibitor 50µM
Cn1ccc2c(C(=O)NCc3cccnc3)nc(-c3cncnc3)cc21	none
Cc1nc2cc(C(=O)N3CCC(Cc4nncn4C(C)C)CC3)ccc2n1-c1ccc(C(C)C)cc1	none
CCCCn1c(=O)[nH]c(=O)c2c1nc(COC(=O)C1CC1)n2CC	none
COc1ccc(-c2cc(-c3ccc(F)cc3OC)cn3cncc23)cc1	KDM5B inhibitor 10µM
Cc1c(C(=O)c2ccc[nH]2)oc2ccc(F)cc12	none
CCCCc1nn2c(=O)cc(COC(=O)c3cccc(NC(=O)c4ccccc4F)c3)nc2s1	none
COc1cc(=O)n(-c2ccc(C)cc2)nc1C(=O)NCc1ccc(C)cc1	none
Cc1ccc(-c2cnc(CCC(=O)N(CCC#N)Cc3ccco3)o2)cc1	none
CC(Oc1ccc(F)cc1F)C(=O)NN (stereo unspecified)	none
Cc1ccccc1C(=O)N[C@H]1[C@H](O)[C@H](O)C[C@@H]1c1ccc(N2CCOCC2)nc1	KDM5B inhibitor 31.6µM
O=S(CCO)CCO	none
OCC1CCCN(c2ccc(-c3nc(-c4cccc(C(F)(F)F)c4)no3)cn2)C1 (stereo unspecified)	KDM5B inhibitor 28µM
O=C(c1cc2n(n1)CC(c1ccc(Cl)cc1)OC2)N1CCCCC1 (stereo unspecified)	none
CC(OC(=O)CCOc1ccccc1)C(=O)Nc1ccc(S(N)(=O)=O)cc1 (stereo unspecified)	none
COc1ccc(C(=O)NCC2Cn3cccc3CN2Cc2cccnc2)cc1 (stereo unspecified)	KDM5B inhibitor 13µM

Screening results deposited in PubChem BioAssay by National Center for Advancing Translational Sciences (NCATS).
